# Experimental data from the supplement of paper PMC12669032.
# Unmarked numbers belong to inactive results.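 How the source made its calls: active = AUC reduced over 20% with Padj below 0.05 in at least 2 of 3 replicates; inactive = otherwise.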
# Assays:
# Test in all cases: growth AUC relative to DMSO control (median of replicates) (fraction); higher = more growth (less inhibition), active = hit call of the paper
# Settings in all cases: 20 µM; 24 h
# Coprococcus comes = system: Coprococcus comes
# Outline: (§1)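 Three biological replicates, each grown on a separate day, were combined as a median for every value. In each, a gut bacterial monoculture in mGAM started at OD600 0.05 and grew anaerobically at 37 °C with 20 µM compound (1% DMSO), with OD600 read hourly over 24 h. Area under the growth curve was normalised against the plate median of solvent-only wells, or against row and column medians on the industrial chemical plate, after the minimum OD was set to 0.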
# Escherichia coli ED1a = system: Escherichia coli ED1a
# Outline: as §1
# Escherichia coli IAI1 = system: Escherichia coli IAI1
# Outline: as §1
# Eubacterium rectale = system: Eubacterium rectale
# Outline: as §1
# [1] = system: Fusobacterium nucleatum subsp. animalis
# Outline: as §1
# Lactobacillus gasseri = system: Lactobacillus gasseri
# Outline: as §1
# Lactobacillus paracasei = system: Lactobacillus paracasei
# Outline: as §1
# Odoribacter splanchnicus = system: Odoribacter splanchnicus
# Outline: as §1
# [2] = system: Parabacteroides distasonis
# Outline: as §1
# Parabacteroides merdae = system: Parabacteroides merdae
# Outline: as §1
# Roseburia intestinalis = system: Roseburia intestinalis
# Outline: as §1
# Streptococcus salivarius = system: Streptococcus salivarius
# Outline: as §1
SMILES,growth AUC (Coprococcus comes),growth AUC (Escherichia coli ED1a),growth AUC (Escherichia coli IAI1),growth AUC (Eubacterium rectale),growth AUC [1],growth AUC (Lactobacillus gasseri),growth AUC (Lactobacillus paracasei),growth AUC (Odoribacter splanchnicus),growth AUC [2],growth AUC (Parabacteroides merdae),growth AUC (Roseburia intestinalis),growth AUC (Streptococcus salivarius)
CNC(=O)Oc1cccc(N=CN(C)C)c1.Cl,1.04,1,1.05,1.04,1.07,1.02,1.04,1.02,1.03,1.02,0.992,1.02
COC(=O)N(C(=O)N1CO[C@@]2(C(=O)OC)Cc3cc(Cl)ccc3C2=N1)c1ccc(OC(F)(F)F)cc1,0.857,0.946,0.939,1.09,0.92,0.654,0.896,0.994,0.808,0.901,0.907,0.873
N#Cc1sc2c(=O)c3ccccc3c(=O)c=2sc1C#N,0.921,0.945,0.957,0.911,0.881,1.01,0.875,0.926,0.928,0.968,1,0.908
COC(=O)NC(=S)Nc1ccccc1NC(=S)NC(=O)OC,0.93,0.995,0.996,1.14,1.12,0.835,1.01,1.05,0.944,1.03,0.979,0.98
Cl.NC1=NCCN1Cc1ccc(Cl)nc1,1.13,1.04,1.03,0.945,1.06,1.02,1.06,0.507 (active),1.02,1.05,0.963,1.01
COCCN(C(=O)CCl)c1c(C)cccc1C,0.983,1,0.973,0.854,0.939,1.02,0.831,0.965,0.968,0.985,0.96,0.957
CCC(C)(C)C(=O)OC1=C(c2ccc(Cl)cc2Cl)C(=O)OC12CCCCC2,0.977,0.966,0.949,0.906,0.968,0.928,0.987,1.02,0.861,0.968,1.02,1.03
COC(=O)C(C)N(C(=O)c1ccco1)c1c(C)cccc1C (stereo not given),0.96,0.971,0.981,1.06,1.04,0.86,1.06,0.938,1,0.918,0.97,0.942
CSc1nc(N=[N+]=[N-])nc(NC(C)C)n1,0.963,1.02,1.01,1.05,0.812,1.15,0.938,1.02,1.02,1,1.1,1.07
COC(=O)NCc1cc(/C(C)=N\OCc2cccc(C)n2)ccc1Cl,1.05,0.979,0.995,1.08,0.934,0.893,0.969,1,0.772,0.947,1.01,0.974
CCOP(=S)(Oc1ccc([N+](=O)[O-])cc1)c1ccccc1 (stereo not given),0.949,1.04,1.05,1.02,1.09,1.04,1.07,1.09,0.947,0.99,1.04,1.04
Nc1c(Cl)c(F)nc(OCC(=O)O)c1Cl,0.99,0.992,1.03,0.918,0.971,1.11,1.16,1,0.972,1.01,1,1
Fc1ccc(Oc2ccnc3cc(Cl)cc(Cl)c23)cc1,0.969,0.977,0.97,0.845,0.921,0.984,0.672,1,0.966,0.876,1.02,0.956
C=CCN=C=S,1,1.01,0.979,0.974,1.06,1.05,0.991,1,0.996,1.03,0.986,0.994
CCOP(=O)(OCC)ON1C(=O)c2cccc3cccc(c23)C1=O,0.971,0.994,0.958,1.16,0.961,0.954,0.971,0.484 (active),0.619 (active),0.794 (active),0.9,1.03
COC(=O)C(Cl)Cl,0.986,1,0.989,1,1.07,0.919,0.938,1.01,0.998,1,0.918,0.985
CCSCc1ccccc1OC(=O)NC,0.959,0.971,0.98,0.933,0.973,1.13,1.01,1.03,1.06,1.01,1.01,1.02
Oc1cc(Cl)c(Cl)cc1Cl,0.983,0.978,0.938,0.97,1,0.843,0.971,1.12,0.962,0.927,0.906,0.95
CCCCN(CCCC)SN(C)C(=O)Oc1cccc2c1OC(C)(C)C2,1.09,0.972,1.01,1.22,1.02,0.884,0.981,1,0.895,0.951,0.942,1
O=c1[nH]c(Cl)c(Cl)cc1Cl,0.998,0.952,0.983,0.991,1.04,0.928,0.984,0.942,0.921,1.01,0.993,0.998
COCC(C)N(C(=O)CCl)c1c(C)csc1C (stereo not given),1.02,0.976,0.993,1.16,0.825,0.806,1.01,0.822,0.683 (active),1,0.988,0.868
CCCC1COC(Cn2cncn2)(c2ccc(Cl)cc2Cl)O1 (stereo not given),0.941,0.979,0.972,0.545 (active),1,0.968,0.936,0.977,0.837,0.855,0.995,0.964
c1ccc(-c2ccccc2)cc1,0.991,1.03,1.01,1.09,1.1,0.94,0.749,0.945,1.04,0.998,1.02,0.993
Cc1ccc2nc3sc(=O)sc3nc2c1,0.964,0.969,0.948,1.02,1.04,0.915,0.954,1.14,0.924,0.954,0.892,0.983
"ClC1=C(Cl)C2(Cl)[C@H]3[C@H]4O[C@H]4[C@H](Cl)[C@H]3C1(Cl)C2(Cl)Cl (single isomer, unassigned; isomer a)",0.941,0.982,0.971,1.05,1.08,0.96,0.991,1.08,1.02,0.98,0.954,0.976
